Here are results for six sequences from publication PMC11574364.

Among the targets are hnRNP-D0 (Homo sapiens, UniProt Q14103); PABPC1L (Homo sapiens, UniProt Q4VXU2); NCL (Homo sapiens, UniProt P19338); hnRNP-A/B (Homo sapiens, UniProt Q99729); HNRNPA1L2 (Homo sapiens, UniProt Q32P51).
Common to all, as to assay: protein domain microarray probed with biotinylated miRNA; Domain array: 20 mM Tris-HCl pH 7.4, 200 mM KCl, 0.2 mM EDTA, 0.05% NP40, 2 ug/ul heparin, overnight 4 C. ORF array: PBS pH 7.0 with RNase inhibitor, 100 ng RNA; high values mean tight binding
Common to all, as to details: ssRNA

The next experiment concerns the target T1, PABPN1 (Homo sapiens, UniProt Q86U42).
T1 sequence: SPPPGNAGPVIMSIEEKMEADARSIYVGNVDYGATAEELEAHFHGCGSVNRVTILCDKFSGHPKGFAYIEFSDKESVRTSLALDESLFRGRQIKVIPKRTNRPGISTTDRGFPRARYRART

The target of a further experiment is T2, CNOT4 (Homo sapiens, UniProt O95628).
T2 sequence: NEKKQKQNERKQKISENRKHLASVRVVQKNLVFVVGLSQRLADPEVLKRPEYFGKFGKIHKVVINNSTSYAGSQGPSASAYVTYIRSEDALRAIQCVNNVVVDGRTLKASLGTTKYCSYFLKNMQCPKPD

For another experiment, the target named is T3, CSTF2 (Homo sapiens, UniProt P33240).
T3 sequence: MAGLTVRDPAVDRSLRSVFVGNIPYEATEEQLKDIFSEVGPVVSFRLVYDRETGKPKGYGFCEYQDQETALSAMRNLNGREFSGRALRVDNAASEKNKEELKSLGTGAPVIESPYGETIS

A further experiment has as its target T4, DRBP1(3-4) (Homo sapiens, UniProt Q8IUH3).
T4 sequence: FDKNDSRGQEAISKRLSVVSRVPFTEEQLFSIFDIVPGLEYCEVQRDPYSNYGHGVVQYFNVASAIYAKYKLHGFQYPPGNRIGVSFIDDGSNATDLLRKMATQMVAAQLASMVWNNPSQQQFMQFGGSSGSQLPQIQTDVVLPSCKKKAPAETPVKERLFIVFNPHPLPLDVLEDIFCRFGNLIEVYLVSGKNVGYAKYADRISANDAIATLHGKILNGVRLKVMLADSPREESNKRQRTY

A further experiment concerns the target T5, CPSF7 (Homo sapiens, UniProt Q8N684).
T5 sequence: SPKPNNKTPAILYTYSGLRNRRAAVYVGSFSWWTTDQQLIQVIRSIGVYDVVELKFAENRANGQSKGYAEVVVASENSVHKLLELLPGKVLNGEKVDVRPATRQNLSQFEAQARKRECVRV

Sequence of hnRNP-A/B (Q99729 50-250): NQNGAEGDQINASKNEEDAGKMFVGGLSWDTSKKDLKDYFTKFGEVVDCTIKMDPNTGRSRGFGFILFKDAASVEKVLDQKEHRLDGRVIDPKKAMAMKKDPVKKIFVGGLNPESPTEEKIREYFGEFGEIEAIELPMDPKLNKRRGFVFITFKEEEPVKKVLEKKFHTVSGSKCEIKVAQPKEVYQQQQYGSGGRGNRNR
Sequence of hnRNP-D0 (Q14103 80-280): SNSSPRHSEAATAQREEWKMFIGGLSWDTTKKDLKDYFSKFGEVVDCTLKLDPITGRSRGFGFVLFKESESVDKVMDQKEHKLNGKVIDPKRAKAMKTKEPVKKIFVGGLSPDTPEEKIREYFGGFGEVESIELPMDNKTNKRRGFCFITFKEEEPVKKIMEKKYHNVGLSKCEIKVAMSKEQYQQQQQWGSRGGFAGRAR
Sequence of HNRNPA1L2 (Q32P51 1-205): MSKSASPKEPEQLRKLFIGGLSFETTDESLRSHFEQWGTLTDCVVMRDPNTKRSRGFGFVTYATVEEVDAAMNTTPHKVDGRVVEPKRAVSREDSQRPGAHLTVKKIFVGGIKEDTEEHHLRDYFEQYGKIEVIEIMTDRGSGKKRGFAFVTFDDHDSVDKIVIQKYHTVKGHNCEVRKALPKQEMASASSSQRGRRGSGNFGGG
Sequence of NCL (P19338 288-670): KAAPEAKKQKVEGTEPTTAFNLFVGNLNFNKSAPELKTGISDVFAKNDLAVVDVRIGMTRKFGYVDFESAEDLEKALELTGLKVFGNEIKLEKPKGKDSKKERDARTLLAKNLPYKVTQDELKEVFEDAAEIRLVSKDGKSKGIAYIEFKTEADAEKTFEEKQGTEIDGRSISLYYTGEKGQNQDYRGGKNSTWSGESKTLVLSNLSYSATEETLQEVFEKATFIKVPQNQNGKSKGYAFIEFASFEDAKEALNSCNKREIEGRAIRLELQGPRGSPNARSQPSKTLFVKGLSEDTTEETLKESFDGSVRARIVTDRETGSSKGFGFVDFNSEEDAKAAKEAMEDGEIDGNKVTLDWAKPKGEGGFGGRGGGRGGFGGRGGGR
Sequence of PABPC1L (Q4VXU2 1-390): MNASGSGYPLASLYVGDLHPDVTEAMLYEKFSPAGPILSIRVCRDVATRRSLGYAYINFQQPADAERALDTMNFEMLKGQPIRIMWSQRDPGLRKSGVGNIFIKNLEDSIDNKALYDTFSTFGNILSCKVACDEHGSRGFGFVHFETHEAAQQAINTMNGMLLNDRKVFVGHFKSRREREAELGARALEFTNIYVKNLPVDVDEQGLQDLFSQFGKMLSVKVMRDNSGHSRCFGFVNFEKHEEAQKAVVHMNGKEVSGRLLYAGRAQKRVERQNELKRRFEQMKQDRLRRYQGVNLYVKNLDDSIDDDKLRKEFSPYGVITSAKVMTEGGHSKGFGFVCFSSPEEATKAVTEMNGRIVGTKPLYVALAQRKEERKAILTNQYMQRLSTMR

Regarding AGAGGUAGUAGGUUGCAUAGUU, the binding signal in the experiment with hnRNP-D0 amounted to 1690 ± 40.2 fluorescence intensity; with PABPC1L, 1740 ± 116 fluorescence intensity; with NCL, 3640 ± 50 fluorescence intensity; with PABPN1, 3510 ± 43.1 fluorescence intensity; with CNOT4, 230 ± 7.35 fluorescence intensity; with CSTF2, 1640 ± 152 fluorescence intensity. Moreover, the binding signal in the experiment with DRBP1(3-4) is 63.1 ± 5.42 fluorescence intensity; with hnRNP-A/B, 1830 ± 93.1 fluorescence intensity; in the experiment with CPSF7, 48.3 ± 8.88 fluorescence intensity; with HNRNPA1L2, 630 ± 43.3 fluorescence intensity.

With CAGUGCAAUGAUGAAAGGGCAU, the binding signal with hnRNP-D0 was 338 ± 13.6 fluorescence intensity; with PABPC1L it was 990.7 ± 2.47 fluorescence intensity; with NCL, 2833 ± 25.8 fluorescence intensity; in the experiment with PABPN1 it was 2170 ± 30.4 fluorescence intensity; in the experiment with CNOT4 it was 235.49 ± 0.198 fluorescence intensity; in the experiment with CSTF2, 484 ± 5.24 fluorescence intensity. In addition, the binding signal is 77 ± 15.6 fluorescence intensity with DRBP1(3-4), 1111 ± 3.46 fluorescence intensity with hnRNP-A/B, 47.8 ± 6.69 fluorescence intensity with CPSF7 and 236 ± 20 fluorescence intensity with HNRNPA1L2.

As for UGAGGUAGUAGGUUGUAUGGUU, the binding signal with hnRNP-D0 was 1386 ± 9.72 fluorescence intensity; in the experiment with PABPC1L, 1355 ± 13.5 fluorescence intensity; with NCL it was 2733 ± 6.99 fluorescence intensity; in the experiment with PABPN1, 2730 ± 37.5 fluorescence intensity; in the experiment with CNOT4, 263.8 ± 1.66 fluorescence intensity; in the experiment with CSTF2 it was 877 ± 50.3 fluorescence intensity. Besides, the binding signal with DRBP1(3-4) was 95.6 ± 13.4 fluorescence intensity; with hnRNP-A/B, 1148 ± 9.7 fluorescence intensity; with CPSF7 it was 58.9 ± 3.79 fluorescence intensity; in the experiment with HNRNPA1L2, 644 ± 46.8 fluorescence intensity.

UAGCUUAUCAGACUGAUGUUGA: the binding signal is 106 ± 5.55 fluorescence intensity with hnRNP-D0; 126 ± 31.5 fluorescence intensity with PABPC1L; 1820 ± 62.5 fluorescence intensity in the experiment with NCL; 329 ± 38.4 fluorescence intensity with PABPN1; 35.05 ± 0.099 fluorescence intensity in the experiment with CNOT4; 142 ± 42.3 fluorescence intensity in the experiment with CSTF2. In the experiment with hnRNP-A/B, this sequence showed a binding signal of 108 ± 7.62 fluorescence intensity.

Turning to UGAGGUAGUAGGUUGUGUGGUU, the binding signal with hnRNP-D0 amounted to 1275 ± 12.6 fluorescence intensity; with PABPC1L, 1150 ± 102 fluorescence intensity; with NCL it was 2320 ± 38.6 fluorescence intensity; with PABPN1 it was 2208 ± 3.21 fluorescence intensity; with CNOT4, 448 ± 8.85 fluorescence intensity; in the experiment with CSTF2, 1760 ± 71.7 fluorescence intensity. For the same sequence, the binding signal with DRBP1(3-4) was found to be 117 ± 36.4 fluorescence intensity; in the experiment with hnRNP-A/B it was 1294 ± 7.55 fluorescence intensity; with CPSF7 it was 106 ± 4.55 fluorescence intensity; with HNRNPA1L2, 551 ± 58 fluorescence intensity.

Take UGAGGUAGUAGGUUGUAUAGUU: the binding signal with hnRNP-D0 came out at 580 ± 40.2 fluorescence intensity; with PABPC1L, 626 ± 62.6 fluorescence intensity; with NCL, 1458 ± 3.11 fluorescence intensity; in the experiment with PABPN1, 2100 ± 89.2 fluorescence intensity; in the experiment with CNOT4, 73.77 ± 0.226 fluorescence intensity; with CSTF2 it was 546 ± 37.1 fluorescence intensity. Moreover, the binding signal stood at 453 ± 6.64 fluorescence intensity with hnRNP-A/B, 21.4 ± 4.04 fluorescence intensity in the experiment with CPSF7 and 226 ± 23.1 fluorescence intensity with HNRNPA1L2.
